From PubChem
Only some compounds are listed: those with a hit (about 2.6% of all), similar ones and a draw of the others.
Anthrax LT inh: anthrax lethal toxin internalization inhibition. Potency, µM (top dose mostly 40 µM), without a hit: top-dose activity change, negative = inhibition, actives largely listed as inhibitors. Cells, anthrax lethal toxin internalization, FRET ratio (460/530). 0.67% of 70,000 active; further: on the % scale 0 is the no-effect control and ±100 the full control effect; nearly all actives have a fitted effect of over 50% in size
AmpC det inh: AmpC beta-lactamase inhibition, detergent assay | P00811 | 0.09% of 71,000 active | Potency, µM (top dose mostly 28.7 µM), inactives show top-dose activity change, negative = inhibition | purified AmpC, nitrocefin hydrolysis with detergent; active means well fitted curve in the direction sought with a large enough effect; inconclusive means small, poorly fitted or top-dose-only effect; further: on the % scale 0 is the no-effect control and ±100 the full control effect
Target sequence (P00811 whole entry, looked up): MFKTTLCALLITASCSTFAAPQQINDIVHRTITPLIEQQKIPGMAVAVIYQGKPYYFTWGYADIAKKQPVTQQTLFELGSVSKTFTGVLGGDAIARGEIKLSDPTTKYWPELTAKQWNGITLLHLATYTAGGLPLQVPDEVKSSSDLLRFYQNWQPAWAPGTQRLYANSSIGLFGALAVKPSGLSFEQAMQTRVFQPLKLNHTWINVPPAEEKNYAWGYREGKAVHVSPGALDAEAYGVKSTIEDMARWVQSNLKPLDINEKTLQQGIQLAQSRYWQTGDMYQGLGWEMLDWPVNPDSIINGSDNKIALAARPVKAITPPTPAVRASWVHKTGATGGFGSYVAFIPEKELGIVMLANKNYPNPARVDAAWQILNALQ
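E. coli AmpC (5.3 nM) in 20 mM phosphate pH 7.0 with 0.01% Triton X-100, preincubated 15 min RT with compound; nitrocefin (2 uL of 800 uM stock) hydrolysis followed by 480 nm absorbance every 20 s over 4 min.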
SmPrx2 inh: Schistosoma mansoni Prx2 inhibition | S. mansoni Prx2 activity coupled to TGR/GSH (TGR is thioredoxin glutathione reductase), NADPH fluorescence loss, qHTS | Potency, µM | 0.07% of 65,000 active
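Prx2 activity was followed as the loss of NADPH fluorescence (ex 365/em 450 nm), read every 30 sec for 8 min after H2O2 start. The enzyme mix (50 nM Prx2, 25 nM TGR, GSH, NADPH; pH 7.4 phosphate buffer) was incubated with compound for 15 min at room temperature first.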
AmpC inh no det: inhibitors of E. coli AmpC beta-lactamase without detergent | 1.8% of 71,000 active | Potency, µM (top dose mostly 28.7 µM), for the others: at the top dose activity change, negative = inhibition | P00811 | AmpC nitrocefin hydrolysis, absorbance 480 nm, no detergent; further: % of control where 0% means no effect
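AmpC in 20 mM phosphate buffer pH 7.0 was preincubated 15 min at room temperature with compounds. Nitrocefin (800 uM stock) was then added and hydrolysis followed at 480 nm every 20 s for 4 min.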
An asterisk follows results filed as active; ! = not active in a repeat; [ ] = dose if it differs, or a comment. Unless noted, the call rests on the fitted dose curve. Potency means the concentration at half of the fitted maximal effect.

c1csc(Cn2c(-c3cccs3)nc3ccccc32)c1 was read as Anthrax LT inh -1.3%, AmpC det inh -2.7%, SmPrx2 inh >57 and AmpC inh no det -6.3%.
Screening CC1(C)CCC[C@@]2(C)[C@@H]1CC[C@]1(C)OC(=O)C[C@@H]21 returned Anthrax LT inh inconclusive, AmpC det inh 12.6%, SmPrx2 inh >57 and AmpC inh no det 54.9%.
For CN(C)c1oc(-c2ccccc2Cl)nc1C#N the results were Anthrax LT inh 1.4%, AmpC det inh -5.6% and AmpC inh no det 0.9%.
[Cu].[O-]/N=C1/C(=[OH+])Nc2ccccc21.[O-]Nc1c(O)[nH]c2ccccc12 was read as Anthrax LT inh -1.2%[8 µM], AmpC det inh -4.2%[5.75 µM], SmPrx2 inh >57 and AmpC inh no det -6.7%[5.75 µM].
For O=C(Nc1cccc(Br)c1)c1cc2ccccc2o1 the results were Anthrax LT inh 5.01µM*, AmpC det inh -2.7% and AmpC inh no det -3.8%.
COc1cccc(-c2nccc(NCCc3c[nH]c4ccc(OC)cc34)n2)c1 was read as Anthrax LT inh 12.6µM*, AmpC det inh 1.8%, SmPrx2 inh >57 and AmpC inh no det -7.7%.
CCOC(=O)C1C2C=CC3(CN(c4ccc(Cl)c(F)c4)C(=O)C13)O2 (configuration not stated) was read as Anthrax LT inh 14.4%, AmpC det inh 9.6%, SmPrx2 inh >57 and AmpC inh no det 2µM*[single pt active].
For Nc1ccn([C@@H]2O[C@H](COC(=O)C34CC5CC(CC(C5)C3)C4)[C@@H](O)[C@@H]2O)c(=O)n1 the results were Anthrax LT inh inconclusive, AmpC det inh -2.7%[5.75 µM], SmPrx2 inh >57 and AmpC inh no det -1.0%[5.75 µM].
For CC(=O)[C@]1(O)CC[C@@H]2[C@H]3C[C@@H](C)C4=CC(=O)CC[C@@]4(C)[C@H]3[C@@H](O)C[C@]21C the results were Anthrax LT inh -7.3%[8 µM], AmpC det inh -3.0%[5.75 µM] and AmpC inh no det 12.7%[5.75 µM].
For Nc1nc2ccc(Oc3ccccc3)cc2s1 the results were Anthrax LT inh -21.6%, AmpC det inh -2.0%, SmPrx2 inh >57 and AmpC inh no det -13.3%.
Cc1cc(C(=O)CSc2nc3ccccc3n2CCC#N)c(C)n1Cc1cccs1 was read as Anthrax LT inh -26.4%, AmpC det inh -0.8%, SmPrx2 inh >57 and AmpC inh no det 15.8µM*.
O=[N+]([O-])c1cc(C(F)(F)F)cc([N+](=O)[O-])c1Cl was read as Anthrax LT inh 0.2%, AmpC det inh 13.1% and AmpC inh no det -3.0%.
COc1ccc(S(=O)(=O)NCCSCc2ccco2)cc1 was read as Anthrax LT inh -4.1%, AmpC det inh 13.9%, SmPrx2 inh >57 and AmpC inh no det 12.6µM*[single pt active].
`O=C(CCN1C(=O)C2C3C=CC(C3)C2C1=O)NCC1CCCO1` (configuration not stated) gave Anthrax LT inh -5.3%, AmpC det inh -1.9%, SmPrx2 inh >57 and AmpC inh no det -5.4%.
`CC1CCN(c2nncc3ccccc23)CC1` gave Anthrax LT inh -3.0%, AmpC det inh -2.4%, SmPrx2 inh >57 and AmpC inh no det 1.6%.
O=C(c1ccccc1)c1cn(CC(=O)N2CCCC2)c2ccccc12 was read as Anthrax LT inh 9.8%, AmpC det inh 15.9%, SmPrx2 inh >57 and AmpC inh no det 3.98µM*[single pt active].
For C[C@@H]1CCCC(CC(=O)O)(CC(=O)O)C1 the results were Anthrax LT inh 14.0%[8 µM], AmpC det inh -2.3%[5.75 µM], SmPrx2 inh >57 and AmpC inh no det -1.5%[5.75 µM].
Screening CC1CCN(c2nnc(N3CCC(C)CC3)c3ccccc23)CC1 returned Anthrax LT inh -4.7%, AmpC det inh 11.9%, SmPrx2 inh >57 and AmpC inh no det 3.16µM*[single pt active].
Screening CSc1ccc(C2Nc3ccccc3-c3cc(C)nn32)cc1 (configuration not stated) returned Anthrax LT inh 12.6µM*, AmpC det inh 1.6%, SmPrx2 inh >57 and AmpC inh no det 3.4%.
Screening NCCNc1ncnc2ccc(Cl)cc12 returned Anthrax LT inh -5.3%[8 µM], AmpC det inh -2.1%[5.75 µM], SmPrx2 inh >57 and AmpC inh no det -9.2%[5.75 µM].
`Cc1cc(Cc2cc(C)c(N)cc2N)c(N)cc1N` gave Anthrax LT inh 4.4%[8 µM], AmpC det inh -5.4%[5.75 µM], SmPrx2 inh >57 and AmpC inh no det 3.0%[5.75 µM].
For N#Cc1ccccc1Cn1c(=O)n(Cc2ccc(C(=O)NCc3ccco3)cc2)c(=O)c2sccc21 the results were Anthrax LT inh 11.8%, AmpC det inh 9.1% and AmpC inh no det 3.98µM*[single pt active].
`CC1=NCC[N@@+]1(CCc1ccccc1)Cc1ccccc1` gave Anthrax LT inh -6.6%[8 µM], AmpC det inh -2.5%[5.75 µM], SmPrx2 inh >57 and AmpC inh no det 14.3%[5.75 µM].
Screening CCCCC(c1nnnn1Cc1ccco1)N1CCN(c2nc3ccccc3s2)CC1 (configuration not stated) returned Anthrax LT inh 10µM*, AmpC det inh -1.8%, SmPrx2 inh >57 and AmpC inh no det 37.4%.
For CCOC(=O)N1CCN(C(=O)CS(=O)Cc2nc(-c3ccc(C)cc3)oc2C)CC1 (configuration not stated) the results were Anthrax LT inh -15.8%, AmpC det inh 12.3%, SmPrx2 inh >57 and AmpC inh no det 108.6%.
COc1cc2nc3c(c([Si](C)(C)C(C)(C)C)c2cc1OC)Cn1c-3cccc1=O was read as Anthrax LT inh -5.3%, AmpC det inh -3.0%, SmPrx2 inh >57 and AmpC inh no det 144.9%.
For CCOC(=O)c1c(C)n(C)c2ccc(OCC(O)Cn3nc(C)c(Br)c3C)cc12 (configuration not stated) the results were Anthrax LT inh 10µM*, AmpC det inh 1.0%, SmPrx2 inh >57 and AmpC inh no det 110.4%.
`COc1ccccc1N1CCN(C(=O)c2sc3nc(-c4ccc(F)cc4)cn3c2C)CC1` gave Anthrax LT inh 15.8µM*, AmpC det inh 13.3%, SmPrx2 inh >57 and AmpC inh no det 126.5%.
Screening O=C(Cn1ncc2c(=O)oc3ccccc3c21)N1CCc2ccccc2C1 returned Anthrax LT inh -11.0%, AmpC det inh 11.9%, SmPrx2 inh >57 and AmpC inh no det 3.98µM*[single pt active].
CC[C@H]1[C@@H]2C[C@@H]3[C@@H]4N(C)c5ccccc5[C@@]45C[C@@H]([C@H]2[C@@H]5O)N3[C@@H]1O was read as Anthrax LT inh inconclusive, AmpC det inh -1.3%, SmPrx2 inh >57 and AmpC inh no det 5.9%.
For COc1ccccc1S(=O)(=O)Cc1ccc(C(=O)N2CCN(c3ccccc3)CC2)o1 the results were Anthrax LT inh 3.8%, AmpC det inh 1.1%, SmPrx2 inh >57 and AmpC inh no det 97.3%.
Screening [Cl-].[Cl-].[Hg+2] returned Anthrax LT inh inconclusive, AmpC det inh 12.6µM* and AmpC inh no det 1.26µM*.
`CCN1CCN(Cc2ccc(NC(=O)Nc3ccc(OC)cc3)cc2)CC1` gave Anthrax LT inh -10.9%, AmpC det inh 12.6%, SmPrx2 inh >57 and AmpC inh no det 3.98µM*[single pt active].
